# Rows were chosen to be rich in hits. Some 7.6% of all compounds tested hit in one or more screens of this group.
# KCNH2 WT inh: inhibitors of human wildtype KCNH2 potassium channel; Q12809; U2OS, BacMam KCNH2, thallium flux FluxOr; hits give low values; activity change, % at 1.84 µM; 340,000 tested, 0.37% active;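 active = maximum activity change below -70%; inconclusive = maximum activity change between -70% and -50%; inactive = maximum activity change above -50%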; note: % is set by controls: 0 for no effect and ±100 for the full control effect
# Target sequence (Q12809 whole entry, looked up): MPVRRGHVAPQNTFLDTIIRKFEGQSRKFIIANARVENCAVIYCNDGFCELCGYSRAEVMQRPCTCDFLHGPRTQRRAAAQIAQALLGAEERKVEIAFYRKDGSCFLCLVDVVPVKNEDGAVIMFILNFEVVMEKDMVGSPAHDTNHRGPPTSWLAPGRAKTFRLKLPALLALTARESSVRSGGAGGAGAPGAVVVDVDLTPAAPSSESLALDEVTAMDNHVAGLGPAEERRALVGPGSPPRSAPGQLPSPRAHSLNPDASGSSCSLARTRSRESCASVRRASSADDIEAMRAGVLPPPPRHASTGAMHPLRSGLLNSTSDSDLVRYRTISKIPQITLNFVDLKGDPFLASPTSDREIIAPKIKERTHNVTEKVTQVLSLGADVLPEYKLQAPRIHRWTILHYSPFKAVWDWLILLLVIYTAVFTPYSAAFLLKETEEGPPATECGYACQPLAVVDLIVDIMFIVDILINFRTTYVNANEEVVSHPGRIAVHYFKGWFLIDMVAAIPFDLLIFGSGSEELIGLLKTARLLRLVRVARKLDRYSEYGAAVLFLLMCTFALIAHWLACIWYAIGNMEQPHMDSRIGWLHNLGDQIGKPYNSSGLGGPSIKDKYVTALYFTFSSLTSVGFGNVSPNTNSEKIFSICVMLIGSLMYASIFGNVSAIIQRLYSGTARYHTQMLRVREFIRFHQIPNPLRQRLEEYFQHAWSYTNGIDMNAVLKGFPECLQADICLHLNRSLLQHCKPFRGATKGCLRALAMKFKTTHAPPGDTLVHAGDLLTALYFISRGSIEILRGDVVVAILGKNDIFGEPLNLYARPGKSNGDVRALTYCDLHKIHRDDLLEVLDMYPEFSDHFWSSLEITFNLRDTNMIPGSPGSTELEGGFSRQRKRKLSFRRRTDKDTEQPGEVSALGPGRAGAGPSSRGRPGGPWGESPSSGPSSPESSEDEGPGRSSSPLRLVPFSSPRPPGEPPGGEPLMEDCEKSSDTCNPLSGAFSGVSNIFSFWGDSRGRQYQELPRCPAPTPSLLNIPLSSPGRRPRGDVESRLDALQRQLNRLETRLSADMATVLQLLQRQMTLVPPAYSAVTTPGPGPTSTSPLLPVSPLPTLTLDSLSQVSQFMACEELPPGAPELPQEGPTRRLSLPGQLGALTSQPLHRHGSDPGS
#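 U2OS cells were transduced with wild-type KCNH2 virus (2.03 x 10^8 / mL) for 4 h at room temperature, then cultured overnight at 37 C. Thallium flux was read with FluxOr dye. Rate constants were normalized to DMSO controls.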
# MCF10A rerep: DNA re-replication induction in MCF 10a cells. MCF 10A DNA re-replication, Hoechst nuclear intensity, 48 h. 350,000 tested, 2.9% active. AID 624296. Potency, µM (titrated, usually from 46.1 µM), without a hit: at the highest dose activity, positive = re-replication, most hits filed as activators; note: potency is the fitted concentration of half-maximal effect; % of control where 0% means no effect; nearly all actives have a fitted effect of over 50% in size
# KB-3-1 cytotox: kills parental KB-3-1 adenocarcinoma cells | KB-3-1 viability, CellTiter-Glo ATP luminescence, 72 h | Potency, µM (series often up to 46.1 µM), hits mostly cytotoxic | 400,000 tested, 1.4% active | AID 1347075; note: potency is the fitted concentration of half-maximal effect; % is set by controls: 0 for no effect and ±100 for the full control effect; nearly all actives have a fitted effect of over 60% in size
#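 Cytotoxicity measured as CellTiter-Glo luminescence after 72 h at 37 C. Compound titrations were pinned onto drug-naive KB-3-1 parental adenocarcinoma cells grown in DMEM with 10% FBS, and normalized data fitted to concentration-response curves.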
# KB-V1 MDR tox: KB-V1 MDR subline cytotoxicity; Potency, µM (highest dose often 46.1 µM), actives largely listed as cytotoxic; KB-V1 MDR cells viability, CellTiter-Glo, 72 h; AID 1347076; 400,000 tested, 3.4% active; note: potency is the fitted concentration of half-maximal effect; % is set by controls: 0 for no effect and ±100 for the full control effect; nearly all actives have a fitted effect of over 60% in size
#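 KB-V1, DMEM (no phenol red) + 10% FBS; cpd pin-transferred, titration series; 72 h, 37 degrees C; CellTiter-Glo, luminescence. Data normalized, curve-fit.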
# KCNH2 3.1 inh: blocks the human KCNH2 3.1 channel isoform | 340,000 tested, 0.95% active | U2OS KCNH2 3.1, thallium flux FluxOr; hits give low values | AID 720553 | activity change, % (tested at about 1.8 µM);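 active = maximum activity change below -70%; inconclusive = maximum activity change from -70% to -50%; inactive = maximum activity change above -50%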;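 note: thallium influx rate constant from kinetic fluorescence after stimulation buffer; % is set by controls: 0 for no effect and ±100 for the full control effect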
#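 FluxOr-based Tl+ influx in U2OS cells transduced with KCNH2 3.1 virus; rate constants normalized to DMSO controls.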
# SW480 rerep: inducers of DNA re-replication in SW480 colon cancer cells. AID 624297. Potency, µM (series often up to 46.1 µM), for the others: at the highest dose re-replication activation, usual class: activators. SW480 DNA re-replication, Hoechst DNA content imaging, 48 h. 340,000 tested, 1.8% active; note: potency is the fitted concentration of half-maximal effect; % of control where 0% means no effect; nearly all actives have a fitted effect of over 55% in size
#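 250 cells/well; 23 nL cpd via pin tool; 48 hr, 37 C, 5% CO2; Hoechst 40 min; imager read of total nuclear intensity, ex 405/em 500-530 nm.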
# * marks the source's active call; other numbers are inactive results; i = inactive; ? = inconclusive; . = no result shown; ! = a repeat was not active; [ ] = remark or other dose. Unless noted, calls come from the whole dose curve; as a rule, active = well fitted curve in the direction sought with a large enough effect; inconclusive = small, poorly fitted or top-dose-only effect, or another doubt; inactive = no such curve, though single readings can be large; an effect the other way counts as inactive or inconclusive.
SMILES,KCNH2 WT inh,MCF10A rerep,KB-3-1 cytotox,KB-V1 MDR tox,KCNH2 3.1 inh,SW480 rerep
CCC(=O)N1CCCC(C(=O)NCc2ccc(C(C)C)cc2)CC1 (centres undefined),.,.,i,i,.,.
CCCn1c(=O)n(C)c(=O)c2c(SCC(=O)NCc3ccco3)nc(C3CC3)nc21,-5,28%,i,?,-8,16%
Cc1ccc(NC(=O)c2ccccc2OCc2c(C)noc2C)cc1S(=O)(=O)N(C)C,1,-1%,i,2.3µM*,-6,1%
Cc1csc(NC(=O)CSc2nc3ccccc3c(=O)[nH]2)n1,3,?,i,i,?,6%
COc1cccc(NC(=O)CSc2nnc(-c3cccc(OC(C)C)c3)n2N)c1,-12,0%,i,i,-2,-3%
NC(=O)COc1ccccc1C(=O)Nc1ccccc1,.,.,i,i,.,.
COc1ccc(-c2cn(Cc3ccc(C(=O)c4ccccc4)cc3)nn2)cc1,4,2.6µM*,4.1µM*!,2.6µM*!,-14,?
CS(=O)(=O)Nc1nnc(SCC(=O)Nc2cccc([N+](=O)[O-])c2)s1,0,1%,i,?,-7,-8%
CCOC(=O)c1c(-c2ccccc2)csc1NC(=O)CSc1ccccc1,-6,9%,i,18µM*,-13,-1%
COc1ccc(/C=C(/NC(=O)c2cccs2)C(=O)Nc2ccc(C)cc2)cc1OC,1,-7%,i,i,8,?
CN(C(=O)CSc1nnc(Cc2ccccc2F)n1N)C1CCCCC1,-4,1%,i,i,-38,2%
CCN(C(=O)Cn1cnc2c1c(=O)n(C)c(=O)n2C)c1ccccc1C,.,.,i,?,.,.
CCC(=O)NC(c1ccc(OC)cc1)c1cc(Cl)c2cccnc2c1O (centres undefined),1,11%,?,i,-31,0.52µM*
CC1CCCN(S(=O)(=O)c2ccc3c(c2)c(=O)nc2ccc(Cl)cn23)C1 (centres undefined),-4,4.6µM*,i,i,4,?
CC(C)S(=O)(=O)C1=NSC2=NC(=O)/C(=C\c3ccc(-c4ccccc4)o3)C(=N)N21,-4,16µM*,i,16µM*,0,?
CCOc1ccc(-c2cc(C(=O)N3CCN(c4cc(Cl)ccc4C)CC3)c3ccccc3n2)cc1,.,.,i,?,.,.
CC1CN(S(=O)(=O)c2ccc(C(=O)OCc3ccc(C#N)cc3)cc2)CC(C)O1 (centres undefined),-5,4%,i,i,-18,-6%
Cc1ccc2nc(/C(C#N)=C\c3ccc([N+](=O)[O-])o3)[nH]c2c1,-36,9.2µM*,i,i,-18,?
COc1cccc(-c2nnc(NC(=O)c3ccc(Cl)s3)o2)c1,0,6.5µM*,?,i,13,25%
CSc1ccccc1NC(=O)c1ccco1,-281*,12%,i,i,27,-4%
O=S1(=O)N=C(Sc2ccc3c(c2)OCCO3)c2ccccc21,.,.,i,i,.,.
CO/N=C/c1ccc(N2CCN(C(=O)c3ccc(C)cc3)CC2)c([N+](=O)[O-])c1,-10,19%,?,9.2µM*,-98*,1%
CC(C)Oc1ccc(C(CC(=O)NCc2ccco2)c2ccccc2)cc1 (centres undefined),54,-1%,i,21µM*,14,-2%
O=S(=O)(c1ccccc1)N1CCNc2ccccc21,0,-3%,i,i,-122*,2%
COc1ccc(-c2ccc(-c3noc(C4CCCCC4)n3)c(OC)n2)cc1,-4,15%,i,16µM*,7,-60%
SMILES,KCNH2 WT inh,MCF10A rerep,KB-3-1 cytotox,KB-V1 MDR tox,KCNH2 3.1 inh,SW480 rerep
Cc1ccc(NC(=O)c2noc(C(C)C)c2[N+](=O)[O-])cc1,-1,?,?,i,8,?
CCOC(=O)C1=C(c2ccccc2)NC(=S)NC1c1cccc([N+](=O)[O-])c1 (centres undefined),2,11%,i,15µM*,8,-2%
Cc1cccc[n+]1CCCCCCCCCC[n+]1ccccc1C,2,-2%,1.5µM*,i,13,-22%
CC(=O)c1cc(-c2ccc(F)cc2)n(CCC(=O)NCc2ccc(C)cc2)c1C,.,.,i,i,.,.
O=C(N/N=C/c1ccc(Br)cc1)c1ccccc1-n1cccc1,6,?,?,15µM*,-1,13µM*
CN(C)c1ccc(C(=O)N2CCCC2)cc1,.,-2%,i,i,9,-220%
COc1ccc(C2Nc3cc(OC)ccc3-n3cccc32)cc1 (centres undefined),0,16µM*,i,?,-5,21µM*
O=Cc1ccc(CS)cc1,.,.,i,i,.,.
CC1CCCCC1NC(=O)COC(=O)c1c2c(nc3ccccc13)/C(=C\c1ccco1)CC2 (centres undefined),1,18µM*,i,i,11,?
COC(=O)C[C@H]1c2cc(F)ccc2S(=O)(=O)N1C1CC1,.,.,i,?,.,.
CC1=NN(c2nc3ccccc3[nH]2)C(=O)/C1=C/N(C)C,0,2%,5.8µM*,?,-11,3%
O=C(CN1C(=O)NC2(CCCC2)C1=O)OCc1ccc(Br)cc1,-6,5%,i,i,28,-34%
Cc1ccc(C(=O)N2CCN(c3ncc(C(F)(F)F)cc3Cl)CC2)s1,1,18%,i,?,3,-1%
CC(Oc1ccc(C#N)cc1)C(=O)c1ccc(F)c(F)c1 (centres undefined),0,5%,i,i,-13,-27%
O=C(Nc1ccc([N+](=O)[O-])cc1)Nc1ccc(OC(F)F)c(Cl)c1,-5,?,5.8µM*,4.6µM*,11,18µM*
Cc1ncc(C[n+]2csc(CCOC(=O)CC34CC5CC(CC(C5)C3)C4)c2C)c(N)n1,5,?,i,i,-127*,0%
N=C1/C(=C/c2cccn2CCOc2ccccc2)C(=O)N=C2SC=C(c3ccccc3)N12,40,1.3µM*,?,3.7µM*,2,18µM*
c1ccc(Nc2nc(Nc3ccccc3)nc(-n3cccn3)n2)cc1,.,.,?,i,.,.
O=C(COc1ccccc1)Nc1c(C(=O)N2CCN(c3ccc(F)cc3)CC2)oc2ccccc12,.,.,i,i,.,.
